Measured values: paper PMC7862700, “An all-to-all approach to the identification of sequence-specific readers for epigenetic DNA modifications on cytosine”

Columns and labels:
Assay in all cases: DAPPL (digital affinity profiling via proximity ligation, sequencing); 10 mM Tris-HCl pH 7.5, 50 mM NaCl, 1 mM DTT, 4% glycerol, room temperature, 30 min; GST-TFs on glutathione beads, 16-mer random dsDNA library, 0.1% formaldehyde crosslink after washing; high values mean tight binding
Details in all cases: protein: recombinant; tags: N-terminal GST; dsDNA, one strand shown
ERF = molecular target: T1, ERF (Homo sapiens, UniProt P50548 1-548)
T1 sequence: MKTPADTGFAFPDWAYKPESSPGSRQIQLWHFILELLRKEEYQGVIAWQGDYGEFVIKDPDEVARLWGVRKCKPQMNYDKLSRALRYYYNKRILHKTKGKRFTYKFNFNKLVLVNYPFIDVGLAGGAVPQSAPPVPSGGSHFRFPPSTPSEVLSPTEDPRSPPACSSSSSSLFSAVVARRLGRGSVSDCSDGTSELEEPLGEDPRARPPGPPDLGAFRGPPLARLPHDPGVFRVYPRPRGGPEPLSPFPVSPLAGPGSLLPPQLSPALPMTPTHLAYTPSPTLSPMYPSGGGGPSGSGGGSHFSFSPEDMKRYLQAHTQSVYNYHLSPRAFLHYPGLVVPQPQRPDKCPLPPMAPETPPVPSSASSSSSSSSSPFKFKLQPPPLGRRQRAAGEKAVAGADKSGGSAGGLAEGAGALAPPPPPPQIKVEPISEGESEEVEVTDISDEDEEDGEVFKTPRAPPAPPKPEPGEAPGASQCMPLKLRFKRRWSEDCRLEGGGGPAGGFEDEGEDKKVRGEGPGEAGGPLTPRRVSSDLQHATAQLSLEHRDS
In short: (§1)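 Human transcription factors fused to GST were expressed in yeast, captured on glutathione beads, given DNA barcodes and pooled with a GST-only negative control. Pools were incubated with 200 nmole of a 16-mer random double-stranded DNA library in Tris/NaCl/DTT/glycerol buffer at room temperature for 30 min. They were then washed, crosslinked with 0.1% formaldehyde, proximity-ligated (BsaI/T4 ligase, 1 h, 37 °C), PCR-amplified and sequenced on an Illumina NextSeq500. Binding signal is each 6-mer's read frequency for a factor divided by its frequency for the GST control.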

ETV3L = molecular target: T2, ETV3L (Homo sapiens, UniProt Q6ZN32 1-361)
T2 sequence: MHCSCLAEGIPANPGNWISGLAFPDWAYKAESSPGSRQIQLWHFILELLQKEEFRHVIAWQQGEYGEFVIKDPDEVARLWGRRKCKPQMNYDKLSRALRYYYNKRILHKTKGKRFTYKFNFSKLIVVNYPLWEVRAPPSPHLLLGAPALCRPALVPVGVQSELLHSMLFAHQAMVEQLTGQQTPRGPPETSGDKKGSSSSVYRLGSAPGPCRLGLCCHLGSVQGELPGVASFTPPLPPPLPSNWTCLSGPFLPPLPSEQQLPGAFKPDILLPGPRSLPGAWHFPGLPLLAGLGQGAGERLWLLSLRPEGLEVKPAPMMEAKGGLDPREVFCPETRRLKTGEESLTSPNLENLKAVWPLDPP
In short: as §1

ETS2 = molecular target: T3, ETS2 (Homo sapiens, UniProt P15036 1-469)
T3 sequence: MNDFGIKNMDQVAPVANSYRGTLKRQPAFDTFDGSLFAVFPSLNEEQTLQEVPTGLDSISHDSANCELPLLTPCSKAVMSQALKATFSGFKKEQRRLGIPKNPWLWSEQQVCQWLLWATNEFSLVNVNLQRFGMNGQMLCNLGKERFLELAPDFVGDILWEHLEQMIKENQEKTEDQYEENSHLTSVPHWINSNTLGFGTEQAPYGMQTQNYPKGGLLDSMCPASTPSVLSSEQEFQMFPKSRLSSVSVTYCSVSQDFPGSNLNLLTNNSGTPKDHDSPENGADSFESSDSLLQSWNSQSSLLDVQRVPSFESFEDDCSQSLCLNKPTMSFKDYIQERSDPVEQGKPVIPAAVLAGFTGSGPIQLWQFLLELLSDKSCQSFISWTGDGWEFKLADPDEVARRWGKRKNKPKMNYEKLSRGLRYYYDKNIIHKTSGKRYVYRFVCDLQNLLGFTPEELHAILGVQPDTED
In short: as §1

SPDEF = molecular target: T4, SPDEF (Homo sapiens, UniProt O95238 1-335)
T4 sequence: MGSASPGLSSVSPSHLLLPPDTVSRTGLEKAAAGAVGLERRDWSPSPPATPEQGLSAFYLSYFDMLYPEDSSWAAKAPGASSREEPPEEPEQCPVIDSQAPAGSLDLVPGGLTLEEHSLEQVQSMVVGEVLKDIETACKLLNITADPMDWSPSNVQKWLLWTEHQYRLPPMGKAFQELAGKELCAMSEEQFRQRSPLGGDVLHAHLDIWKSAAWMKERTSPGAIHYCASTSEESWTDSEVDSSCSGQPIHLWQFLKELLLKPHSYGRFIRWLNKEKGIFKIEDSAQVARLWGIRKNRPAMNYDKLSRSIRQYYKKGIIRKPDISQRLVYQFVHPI
In short: as §1

ETV7 = molecular target: T5, ETV7 (Homo sapiens, UniProt Q9Y603 1-341)
T5 sequence: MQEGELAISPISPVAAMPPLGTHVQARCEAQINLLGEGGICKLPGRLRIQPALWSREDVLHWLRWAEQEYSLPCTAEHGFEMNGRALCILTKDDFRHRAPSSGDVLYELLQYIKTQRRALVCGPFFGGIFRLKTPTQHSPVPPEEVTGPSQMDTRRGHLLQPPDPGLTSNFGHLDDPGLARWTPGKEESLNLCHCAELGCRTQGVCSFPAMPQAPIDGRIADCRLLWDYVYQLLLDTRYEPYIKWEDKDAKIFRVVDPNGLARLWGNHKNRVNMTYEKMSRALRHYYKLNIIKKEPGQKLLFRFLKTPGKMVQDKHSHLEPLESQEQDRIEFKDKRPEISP
In short: as §1

ELF5 = molecular target: T6, ELF5 (Homo sapiens, UniProt Q9UKW6-2 1-255)
T6 sequence: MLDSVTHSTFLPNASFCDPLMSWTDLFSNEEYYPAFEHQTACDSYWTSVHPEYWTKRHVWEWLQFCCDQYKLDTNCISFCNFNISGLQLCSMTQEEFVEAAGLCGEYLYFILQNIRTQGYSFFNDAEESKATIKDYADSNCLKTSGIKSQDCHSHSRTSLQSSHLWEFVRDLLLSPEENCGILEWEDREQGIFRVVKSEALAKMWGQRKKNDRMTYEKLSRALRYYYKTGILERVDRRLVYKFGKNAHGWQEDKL
In short: as §1

ETV3 = molecular target: T7, ETV3 (Homo sapiens, UniProt P41162-2 1-143)
T7 sequence: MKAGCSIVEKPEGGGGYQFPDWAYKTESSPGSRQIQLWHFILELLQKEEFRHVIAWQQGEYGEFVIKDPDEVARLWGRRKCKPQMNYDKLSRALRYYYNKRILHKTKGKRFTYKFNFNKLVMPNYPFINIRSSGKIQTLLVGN
In short: as §1

ETV6 = ETV6 (Homo sapiens, UniProt P41212 1-452)
Chain of ETV6 (P41212 whole entry): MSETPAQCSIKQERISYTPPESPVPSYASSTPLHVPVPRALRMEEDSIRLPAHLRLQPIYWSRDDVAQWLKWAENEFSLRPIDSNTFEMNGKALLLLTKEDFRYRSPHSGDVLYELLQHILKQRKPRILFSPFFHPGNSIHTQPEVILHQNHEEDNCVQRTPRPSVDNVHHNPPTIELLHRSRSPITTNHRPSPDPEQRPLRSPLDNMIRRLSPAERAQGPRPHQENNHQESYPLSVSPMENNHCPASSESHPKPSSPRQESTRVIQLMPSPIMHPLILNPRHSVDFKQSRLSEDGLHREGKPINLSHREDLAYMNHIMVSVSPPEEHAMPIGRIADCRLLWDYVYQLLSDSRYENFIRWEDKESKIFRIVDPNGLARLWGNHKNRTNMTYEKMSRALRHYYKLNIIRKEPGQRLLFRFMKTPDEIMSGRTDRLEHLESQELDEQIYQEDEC
In short: as §1

Sequence | binding signal (ERF) | binding signal (ETV3L) | binding signal (ETS2) | binding signal (SPDEF) | binding signal (ETV7) | binding signal (ELF5) | binding signal (ETV3) | binding signal (ETV6)
ATCTAC | 1.44 fold enrichment (6-mer frequency, TF over GST control) | 1.36 fold enrichment (6-mer frequency, TF over GST control) | 1.32 fold enrichment (6-mer frequency, TF over GST control) | 1.24 fold enrichment (6-mer frequency, TF over GST control) | 1.21 fold enrichment (6-mer frequency, TF over GST control) | 1.3 fold enrichment (6-mer frequency, TF over GST control) | 1.2 fold enrichment (6-mer frequency, TF over GST control) | 1.29 fold enrichment (6-mer frequency, TF over GST control)
TAATGA | 1.26 fold enrichment (6-mer frequency, TF over GST control) | 1.24 fold enrichment (6-mer frequency, TF over GST control) | 1.2 fold enrichment (6-mer frequency, TF over GST control) | 1.11 fold enrichment (6-mer frequency, TF over GST control) | 1.18 fold enrichment (6-mer frequency, TF over GST control) | 1.12 fold enrichment (6-mer frequency, TF over GST control) | 1.1 fold enrichment (6-mer frequency, TF over GST control) | 1.21 fold enrichment (6-mer frequency, TF over GST control)
AAAAAA | 1.35 fold enrichment (6-mer frequency, TF over GST control) | 1.28 fold enrichment (6-mer frequency, TF over GST control) | 1.34 fold enrichment (6-mer frequency, TF over GST control) | 1.21 fold enrichment (6-mer frequency, TF over GST control) | 1.31 fold enrichment (6-mer frequency, TF over GST control) | 1.29 fold enrichment (6-mer frequency, TF over GST control) | 1.33 fold enrichment (6-mer frequency, TF over GST control) | 1.35 fold enrichment (6-mer frequency, TF over GST control)
GGTATA | 1.18 fold enrichment (6-mer frequency, TF over GST control) | 1.12 fold enrichment (6-mer frequency, TF over GST control) | 1.08 fold enrichment (6-mer frequency, TF over GST control) | 1.12 fold enrichment (6-mer frequency, TF over GST control) | 1.13 fold enrichment (6-mer frequency, TF over GST control) | 1.09 fold enrichment (6-mer frequency, TF over GST control) | 1.11 fold enrichment (6-mer frequency, TF over GST control) | 1.03 fold enrichment (6-mer frequency, TF over GST control)
ACACTG | 1.17 fold enrichment (6-mer frequency, TF over GST control) | 1.11 fold enrichment (6-mer frequency, TF over GST control) | 1.06 fold enrichment (6-mer frequency, TF over GST control) | 1.05 fold enrichment (6-mer frequency, TF over GST control) | 1.03 fold enrichment (6-mer frequency, TF over GST control) | 1.05 fold enrichment (6-mer frequency, TF over GST control) | 1.01 fold enrichment (6-mer frequency, TF over GST control) | 1.04 fold enrichment (6-mer frequency, TF over GST control)
ATGTCA | 1.2 fold enrichment (6-mer frequency, TF over GST control) | 1.2 fold enrichment (6-mer frequency, TF over GST control) | 1.2 fold enrichment (6-mer frequency, TF over GST control) | 1.1 fold enrichment (6-mer frequency, TF over GST control) | 1.02 fold enrichment (6-mer frequency, TF over GST control) | 1.09 fold enrichment (6-mer frequency, TF over GST control) | 1.12 fold enrichment (6-mer frequency, TF over GST control) | 1.11 fold enrichment (6-mer frequency, TF over GST control)
CTGCAC | 1.11 fold enrichment (6-mer frequency, TF over GST control) | 1.16 fold enrichment (6-mer frequency, TF over GST control) | 1.12 fold enrichment (6-mer frequency, TF over GST control) | 1.17 fold enrichment (6-mer frequency, TF over GST control) | 1.05 fold enrichment (6-mer frequency, TF over GST control) | 1.1 fold enrichment (6-mer frequency, TF over GST control) | 1.23 fold enrichment (6-mer frequency, TF over GST control) | 1.24 fold enrichment (6-mer frequency, TF over GST control)
TACGGC | 1.32 fold enrichment (6-mer frequency, TF over GST control) | 1.26 fold enrichment (6-mer frequency, TF over GST control) | 1.22 fold enrichment (6-mer frequency, TF over GST control) | 1.18 fold enrichment (6-mer frequency, TF over GST control) | 1.13 fold enrichment (6-mer frequency, TF over GST control) | 1.2 fold enrichment (6-mer frequency, TF over GST control) | 1.21 fold enrichment (6-mer frequency, TF over GST control) | 1.2 fold enrichment (6-mer frequency, TF over GST control)
TGTTAC | 1.3 fold enrichment (6-mer frequency, TF over GST control) | 1.41 fold enrichment (6-mer frequency, TF over GST control) | 1.39 fold enrichment (6-mer frequency, TF over GST control) | 1.54 fold enrichment (6-mer frequency, TF over GST control) | 1.42 fold enrichment (6-mer frequency, TF over GST control) | 1.43 fold enrichment (6-mer frequency, TF over GST control) | 1.44 fold enrichment (6-mer frequency, TF over GST control) | 1.31 fold enrichment (6-mer frequency, TF over GST control)
CCGGGT | 1.1 fold enrichment (6-mer frequency, TF over GST control) | 1.04 fold enrichment (6-mer frequency, TF over GST control) | 1.24 fold enrichment (6-mer frequency, TF over GST control) | 1.79 fold enrichment (6-mer frequency, TF over GST control) | 1.13 fold enrichment (6-mer frequency, TF over GST control) | 1.55 fold enrichment (6-mer frequency, TF over GST control) | 1.21 fold enrichment (6-mer frequency, TF over GST control) | 1.21 fold enrichment (6-mer frequency, TF over GST control)
TGCAAC | 1.31 fold enrichment (6-mer frequency, TF over GST control) | 1.28 fold enrichment (6-mer frequency, TF over GST control) | 1.28 fold enrichment (6-mer frequency, TF over GST control) | 1.37 fold enrichment (6-mer frequency, TF over GST control) | 1.19 fold enrichment (6-mer frequency, TF over GST control) | 1.23 fold enrichment (6-mer frequency, TF over GST control) | 1.32 fold enrichment (6-mer frequency, TF over GST control) | 1.35 fold enrichment (6-mer frequency, TF over GST control)
CATTTC | 1.72 fold enrichment (6-mer frequency, TF over GST control) | 1.81 fold enrichment (6-mer frequency, TF over GST control) | 1.87 fold enrichment (6-mer frequency, TF over GST control) | 1.75 fold enrichment (6-mer frequency, TF over GST control) | 1.68 fold enrichment (6-mer frequency, TF over GST control) | 2.15 fold enrichment (6-mer frequency, TF over GST control) | 1.87 fold enrichment (6-mer frequency, TF over GST control) | 2.02 fold enrichment (6-mer frequency, TF over GST control)
TTTTTT | 1.18 fold enrichment (6-mer frequency, TF over GST control) | 1.18 fold enrichment (6-mer frequency, TF over GST control) | 1.09 fold enrichment (6-mer frequency, TF over GST control) | 1.22 fold enrichment (6-mer frequency, TF over GST control) | 1.26 fold enrichment (6-mer frequency, TF over GST control) | 1.14 fold enrichment (6-mer frequency, TF over GST control) | 1.2 fold enrichment (6-mer frequency, TF over GST control) | 1.11 fold enrichment (6-mer frequency, TF over GST control)
GGTTTC | 1.49 fold enrichment (6-mer frequency, TF over GST control) | 1.52 fold enrichment (6-mer frequency, TF over GST control) | 1.52 fold enrichment (6-mer frequency, TF over GST control) | 1.55 fold enrichment (6-mer frequency, TF over GST control) | 1.38 fold enrichment (6-mer frequency, TF over GST control) | 1.52 fold enrichment (6-mer frequency, TF over GST control) | 1.46 fold enrichment (6-mer frequency, TF over GST control) | 1.51 fold enrichment (6-mer frequency, TF over GST control)
CACATA | 1.17 fold enrichment (6-mer frequency, TF over GST control) | 1.19 fold enrichment (6-mer frequency, TF over GST control) | 1.1 fold enrichment (6-mer frequency, TF over GST control) | 1.11 fold enrichment (6-mer frequency, TF over GST control) | 1.03 fold enrichment (6-mer frequency, TF over GST control) | 1.05 fold enrichment (6-mer frequency, TF over GST control) | 1.09 fold enrichment (6-mer frequency, TF over GST control) | 1.1 fold enrichment (6-mer frequency, TF over GST control)
